Experimental findings from PubChem BioAssay (NCATS) are described below.

In test [1] the target is Mitogen-activated protein kinase 10 (Mus musculus) (UniProt Q61831). In words: JNK3 AlphaScreen Assay (AID 530; active means well fitted curve in either direction with a large enough effect, not every such curve was filed as active;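 further: kinase came from lysate of stimulated human HepG2 cells; signal reports phosphorylation of biotinylated GST-cJun 1-79 at Ser73 with 10 µM ATP; on the % scale 0 is the no-effect control and ±100 the full control effect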). Summed up:
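Room-temperature AlphaScreen kinase assay; pre-activated HepG2 lysate as JNK3 source, biotin-GST-cJun(1-79) substrate, 10 uM ATP, compound 15 min preincubation.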
(In general: Bead proximity is the source of the signal in Alpha formats.)

Test [2] can be described thus: Cell Viability - N2a (AID 540).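 Further: plate controls were DMSO alone for no effect and tamoxifen control for full effect; nearly all actives have a fitted effect of over 45% in size.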 The following applies: N2a mouse neuroblastoma cell viability; at 92.2 µM (top of the series). Put shortly: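 Mouse neuroblastoma N2a cells (1500/well) were preincubated 5 hr at 37 °C, then exposed to compounds for 40 hr at 37 °C in complete medium. Viability was read as intracellular ATP by CellTiter-Glo luminescence; AC50 from Hill fits.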

Test [3] can be described thus: Cell Viability - NIH 3T3 (AID 541).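 Further: plate controls were DMSO alone for no effect and tamoxifen positive control for full effect; nearly all actives have a fitted effect of over 25% in size.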 The following applies: NIH 3T3 cell viability, qHTS; activity change, negative = cytotoxicity: at 92.2 µM (top of the series). Put shortly:
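NIH 3T3 mouse embryo fibroblasts (1000 cells/well) were plated in complete medium and treated with compound for 40 hr at 37 °C. Viability was read as intracellular ATP by CellTiter-Glo luminescence; AC50 values came from Hill-equation fits of concentration-response data.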
For orientation: In qHTS, concentration-response curves come from the screen itself.

A short description of test [4]: Cell Viability - HUV-EC-C (AID 542). Further: on the % scale 0 is the no-effect control and ±100 the full control effect; nearly all actives have a fitted effect of over 35% in size. Put shortly: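 HUV-EC-C normal human vascular endothelial cells, 1000 cells/well, pre-incubated 5 hr at 37 °C, then exposed to compounds for 40 hr at 37 °C in complete medium. Viability measured as intracellular ATP by CellTiter-Glo luminescence; AC50 from Hill fits.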
Test [5] is described as follows: Cell Viability - H-4-II-E (AID 543). Further: on the % scale 0 is the no-effect control and ±100 the full control effect; nearly all actives have a fitted effect of over 35% in size. Put shortly: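 Rat hepatoma H-4-II-E cells (1500/well) were plated, incubated 5 hr at 37 °C, then exposed to compounds for 40 hr at 37 °C. Cellular ATP was read by CellTiter-Glo luminescence; AC50 came from Hill-equation fits of concentration-response data.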
Test [6] can be described thus: Cell Viability - SH-SY5Y (AID 544). Further: nearly all actives have a fitted effect of over 55% in size. Particulars: SH-SY5Y neuroblastoma cell viability; viability change, negative = cytotoxic: at 92.2 µM (top of the series). Summed up: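 Human neuroblastoma SH-SY5Y cells (1500/well) in complete medium were exposed to compounds for 40 hr at 37 °C; intracellular ATP was then quantified by CellTiter-Glo luminescence after 20 min at room temperature. AC50 came from Hill-equation concentration-response fits.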

Test [7] can be described thus: Cell Viability - Renal Proximal Tubule (AID 545). Further: nearly all actives have a fitted effect of over 40% in size. Particulars: renal proximal tubule cells viability; at 91.7 µM (top of the series) unless noted. Summed up: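 In this qHTS format, normal rat kidney-derived proximal tubule cells in complete culture medium receive compound titrations, then sit 40 hours at 37 °C before luciferase-based ATP quantitation; potency is reported as AC50 from concentration-response curves.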

Test [8] is described as follows: Cell Viability - Mesenchymal (AID 546).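 Further: cells exposed to compound for 40 hours before reading.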 Put shortly: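 AC50 values reflect the drop in intracellular ATP in a human kidney mesenchymal line derived from normal glomeruli. Treatment lasts 40 hr at 37 °C in complete medium, and the signal comes from CellTiter-Glo luminescence.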
Test [9] can be described thus: Cellular Toxicity (caspase-3) HepG2 (AID 654).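 Further: cells exposed to compound for 16 hours before reading; 0% = DMSO alone and 100% = caspase signal from 100 µM tamoxifen.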 Put shortly:
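HepG2 cells (1500/well) in complete medium were treated with compounds for 16 hr at 37 °C. Caspase-3/7 activity was then read as luminescence from peptide-aminoluciferin cleavage. AC50 came from Hill fits, normalized to DMSO and 100 uM tamoxifen.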

Test [10] in a line: Cellular Toxicity (caspase-3) Jurkat (AID 655).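 Further: cells exposed to compound for 16 h at 37 °C before reading.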 The following applies: Jurkat caspase-3 activation, luminescence; caspase-3 activation: at 92.2 µM (top of the series), DMSO = 0%, tamoxifen = 100%. Summed up:
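qHTS in human Jurkat T-cell leukemia line: 16 hr compound treatment at 37 °C, caspase-3/7 activity measured by Caspase-Glo luminescence. AC50 derived from Hill equation.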

The nature of test [11]: Cellular Toxicity (caspase-3) HUV-EC-C (AID 656). Put shortly:
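Concentration-dependent caspase 3/7 induction was assessed in HUV-EC-C cells exposed for 16 hours. Data scaled between DMSO and tamoxifen (100 uM) controls.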

A short description of test [12]: Cellular Toxicity (caspase-3) SHSY5Y (AID 657).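 Further: cells exposed to compound for 16 hours at 37 °C.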 Summed up: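 Readout: caspase-cleaved peptide-aminoluciferin substrate driving luciferase light in SH-SY5Y neuroblastoma cells after 16 h treatment. Response normalized to DMSO and 10 uM staurosporine controls.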
The nature of test [13]: Cellular Toxicity (caspase-3) BJ (AID 658).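 Further: 0% = DMSO basal and 100% = 10 µM staurosporine.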 Put shortly:
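Readout: Caspase-Glo 3/7 luminescence increase in BJ cells after 16 hr treatment at 37 °C. Staurosporine and tamoxifen served as positive controls; AC50 values came from Hill modelling of data normalized to DMSO and 10 uM staurosporine.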

Test [14] in a line: Cellular Toxicity (caspase-3) MRC-5 (AID 659).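 Further: 0% = DMSO basal and 100% = 10 µM staurosporine.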 Put shortly:
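Concentration-dependent caspase 3/7 activation is measured in human normal lung fibroblasts (MRC-5) following 16-hour treatment. AC50 values come from standard Hill-equation modeling of luminescence normalized to DMSO and 10 uM staurosporine.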

Test [15] in a line: Cellular Toxicity (caspase-3) Mesangial (AID 660).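 Further: cells exposed to compound for 16 h before the caspase read.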 Summed up:
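Human renal glomerular mesangial cells (1000/well) were treated with compounds for 16 h at 37 °C in complete medium, then caspase 3/7 activity was read by Caspase-Glo luminescence. Data were normalized to DMSO and 100 uM tamoxifen; AC50 from Hill fits.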

Test [16] is described as follows: Cellular Toxicity (caspase-3) SK-N-SH (AID 661).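 Further: 0% = DMSO basal and 100% = 10 µM staurosporine.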 Summed up:
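SK-N-SH human neuroblastoma cells (1500/well) were treated with compounds for 16 hr at 37 °C in complete medium; caspase 3/7 activity was read by Caspase-Glo luminescence. AC50 came from Hill fits of data normalized to DMSO and 10 uM staurosporine.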

Test [17] in a line: Cellular Toxicity (caspase-3) H-4-II-E (AID 663).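 Further: cells exposed to compound for 16 hr before readout.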 The following applies: H-4-II-E rat hepatoma, scaled: DMSO 0%, 100 µM tamoxifen 100%; at 92.2 µM (top of the series). Put shortly: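 Apoptosis induction is scored as increased luminescence from caspase 3/7 substrate cleavage in rat hepatoma H-4-II-E cells exposed to compound for 16 hr. Activity is scaled between DMSO and 100 uM tamoxifen.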

Test [18] deals with Glucocorticoid receptor (Homo sapiens) (UniProt P04150). Nature of the test: GR-GFP Redistribution (AID 450;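 active means compounds whose dose series gives a full or clear partial fitted curve of increased nuclear translocation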; further: potency means the concentration at half of the fitted maximal effect). The following applies: U2OS GR-GFP nuclear translocation, laser cytometry, 2 h.
Chain of Glucocorticoid receptor (Homo sapiens) (P04150 whole entry, looked up): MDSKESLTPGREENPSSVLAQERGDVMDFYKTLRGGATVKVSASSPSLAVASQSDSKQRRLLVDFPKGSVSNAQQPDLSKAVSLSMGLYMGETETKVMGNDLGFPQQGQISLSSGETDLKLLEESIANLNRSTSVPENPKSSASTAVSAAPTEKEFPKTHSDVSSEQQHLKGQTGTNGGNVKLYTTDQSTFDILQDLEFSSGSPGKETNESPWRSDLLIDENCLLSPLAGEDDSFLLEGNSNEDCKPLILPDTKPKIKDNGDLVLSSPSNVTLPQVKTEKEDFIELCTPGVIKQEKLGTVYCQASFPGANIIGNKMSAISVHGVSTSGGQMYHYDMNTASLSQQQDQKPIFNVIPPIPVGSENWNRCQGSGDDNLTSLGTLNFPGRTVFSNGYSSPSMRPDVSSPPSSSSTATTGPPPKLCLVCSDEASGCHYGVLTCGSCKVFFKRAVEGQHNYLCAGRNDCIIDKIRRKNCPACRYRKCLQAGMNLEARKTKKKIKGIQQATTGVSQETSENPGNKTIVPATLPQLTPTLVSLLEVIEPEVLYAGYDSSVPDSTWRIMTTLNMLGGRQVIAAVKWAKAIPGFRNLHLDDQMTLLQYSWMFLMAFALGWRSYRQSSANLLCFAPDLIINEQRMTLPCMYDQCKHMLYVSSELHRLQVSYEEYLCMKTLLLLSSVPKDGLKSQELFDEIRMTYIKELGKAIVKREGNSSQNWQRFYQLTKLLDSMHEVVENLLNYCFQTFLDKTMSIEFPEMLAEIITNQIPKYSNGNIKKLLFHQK
The target is the same in test [19]. Nature of the test: GR-EFC Redistribution (AID 451; calls by dose curve; further: potency means the concentration at half of the fitted maximal effect). Particulars: CHO-K1 GR-EFC translocation, beta-gal luminescence, 2 h. Summed up:
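Translocation of GR-ED fusion to nuclear EA restores b-gal, read by luminescence after 1 h room-temperature detection. Engineered CHO-K1 biosensor cells, 1,000/well, exposed 2 h at 37 C to titrations up to 46 uM final.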

Test [20] has as its target 3',5'-cyclic-AMP phosphodiesterase 4B (Homo sapiens) (UniProt Q07343). In words: qHTS Assay for Inhibitors of PDE-IV (AID 607; active means well fitted activation curve with a large enough effect in the main read-out, with a control signal flat, not every such curve was filed as active; further: % of control where 0% means no effect). Put shortly:
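ACTOne HEK293 cells carry a modified cAMP-gated CNG channel and express endogenous PDE4; plated 1000 cells/well, compounds up to 22.9 uM final. Membrane-potential dye fluorescence (ex 535/em 590) was read; parental cells received 10 uM forskolin + 100 uM RO 20-1724.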

Molecules are shown by their SMILES. A number with no mark means an inactive call. Results filed as inconclusive are left out. Activity calls are given as the source filed them. Unless noted, the call rests on the fitted dose curve; in most records, active means well fitted curve in the direction sought with a large enough effect; inconclusive means small, poorly fitted or top-dose-only effect, or another doubt; inactive means no such curve, though single readings can be large; an effect the other way counts as inactive or inconclusive.

Chain of 3',5'-cyclic-AMP phosphodiesterase 4B (Homo sapiens) (Q07343 whole entry, looked up): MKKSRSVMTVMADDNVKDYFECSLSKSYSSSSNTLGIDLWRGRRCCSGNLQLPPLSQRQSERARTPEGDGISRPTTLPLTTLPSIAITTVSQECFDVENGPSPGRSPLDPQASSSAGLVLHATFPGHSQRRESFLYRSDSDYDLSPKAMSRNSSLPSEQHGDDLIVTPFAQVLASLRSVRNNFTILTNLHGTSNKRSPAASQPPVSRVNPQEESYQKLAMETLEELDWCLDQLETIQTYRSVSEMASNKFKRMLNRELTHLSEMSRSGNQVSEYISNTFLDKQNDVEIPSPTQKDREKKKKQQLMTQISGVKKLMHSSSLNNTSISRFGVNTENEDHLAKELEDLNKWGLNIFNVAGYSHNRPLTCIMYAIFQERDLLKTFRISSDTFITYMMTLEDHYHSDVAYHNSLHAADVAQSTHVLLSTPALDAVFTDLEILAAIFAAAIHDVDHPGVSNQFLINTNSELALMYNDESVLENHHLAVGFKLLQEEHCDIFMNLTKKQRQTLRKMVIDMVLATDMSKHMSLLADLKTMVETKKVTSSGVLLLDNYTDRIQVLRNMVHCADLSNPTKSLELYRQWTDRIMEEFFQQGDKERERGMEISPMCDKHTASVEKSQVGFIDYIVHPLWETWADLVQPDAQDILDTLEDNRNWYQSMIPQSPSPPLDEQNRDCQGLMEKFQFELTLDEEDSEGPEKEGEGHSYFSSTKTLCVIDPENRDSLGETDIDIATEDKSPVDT

In the case of `c1ccc2c(c1)Nc1ccccc1S2`, the molecule was called inactive in test [1], in [4], in [8], in [11], in test [13] and in [14]. Besides, the outcome in test [15] and in test [16] was inactive. Also, the figures for the activity change, negative = cytotoxicity in [2], in test [3] and in test [7] were -21.6%, -26.2% and -25%, respectively. The Potency result in test [5], in [9] and in test [12] was “inactive” each time. The viability change, negative = cytotoxic in test [6] is -26%. In addition, the caspase-3 activation in test [10] was 0.561%; in test [17], -0.251%.
For `C=C(C)[C@H]1Cc2c(ccc3c2O[C@@H]2COc4cc(OC)c(OC)cc4[C@@H]2C3=O)O1`, the Potency in [18] and in [19] was greater than 46 µM each time. Further, the result in test [20] was inactive.
For the molecule `CCn1cc(C(=O)O)c(=O)c2ccc(C)nc21`, the molecule was classed as inactive in test [1] and in test [20].
As to `NN=C(N)N`, the result in [1] and in [20] was inactive.
Take `Oc1ccccc1-c1ccccc1`: the outcome in test [1], in test [4], in [8], in test [11], in test [13] and in [14] was inactive. The molecule was classed as inactive in test [15] and in test [16]. For the same molecule, the activity change, negative = cytotoxicity in test [2] was -8.25%; in test [3], -15.3%; in [7], -16.3% [at 91.7 µM, primary cells of rat origin]. Moreover, the Potency entry in test [5], in test [9] and in test [12] was “inactive” in each case. In addition, the viability change, negative = cytotoxic in test [6] was -9.19%. The caspase-3 activation in [10] is 82.5% (active); in test [17] it was -0.124%.
With `N#CC(C#N)=Cc1ccc(O)c(O)c1`, the call in test [20] was inactive.
Turning to `CCCN1CCC[C@@H]2Cc3nc(N)ncc3C[C@H]21`, the molecule was classed as inactive in test [1] and in [20].
On to `Cc1cccc(C)c1NC1=NCCCS1`, for which the molecule was called inactive in test [1] and in [20].
For the molecule `CCOP(=S)(OCC)Oc1cc(C)nc(C(C)C)n1`, the call in test [1], in test [4], in test [8], in test [11], in [13] and in test [14] was inactive. For the same molecule, the molecule was called inactive in test [15] and in [16]. The activity change, negative = cytotoxicity in test [2] is -3.66%; in test [3] it was -10%; in [7], -3.55%. Also, the Potency result in [5], in test [9] and in test [12] was “inactive” in each case. Moreover, the viability change, negative = cytotoxic in test [6] was -9.46%. Further, the caspase-3 activation in test [10] is 1.42%; in test [17], -0.387%.
Take `COc1ccccc1N1CCNCC1`: the Potency in test [18] and in test [19] was greater than 46 µM in each case. Also, the result in test [20] was inactive.
As to `N[C@@H]1C[C@H]1c1ccccc1`, the outcome in test [1] and in test [20] was inactive.
